SMILES strings stand for the structures. Inconclusive results are not listed. A number with no mark means an inactive call.
% is scaled to controls: 0 for no effect and ±100 for the full control effect.

Sequence of Estrogen receptor beta (Homo sapiens) (Q92731 whole entry, looked up): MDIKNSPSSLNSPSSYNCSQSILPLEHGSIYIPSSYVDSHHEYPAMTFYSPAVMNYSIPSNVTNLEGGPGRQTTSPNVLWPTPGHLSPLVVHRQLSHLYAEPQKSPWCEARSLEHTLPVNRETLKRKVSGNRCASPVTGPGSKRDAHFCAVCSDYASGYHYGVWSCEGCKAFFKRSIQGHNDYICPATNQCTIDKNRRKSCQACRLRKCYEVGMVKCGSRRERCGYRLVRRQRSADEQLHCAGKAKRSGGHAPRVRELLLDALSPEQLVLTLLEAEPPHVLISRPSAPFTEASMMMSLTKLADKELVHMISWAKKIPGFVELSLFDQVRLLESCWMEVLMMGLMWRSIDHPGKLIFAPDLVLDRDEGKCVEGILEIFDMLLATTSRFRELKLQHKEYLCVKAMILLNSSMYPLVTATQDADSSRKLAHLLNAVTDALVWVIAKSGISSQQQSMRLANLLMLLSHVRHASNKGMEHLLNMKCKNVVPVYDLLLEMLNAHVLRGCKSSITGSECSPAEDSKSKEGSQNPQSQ

The first assay addresses Estrogen receptor beta (Homo sapiens) (UniProt Q92731). Nature of the assay: qHTS assay to identify small molecule agonists of the estrogen receptor beta (ER-beta) signaling pathway (AID 1259377; active = well fitted activation curve with a large enough effect in the signal ratio in the repeat runs, not every such curve was filed as active; the % refers to the signal ratio). To be noted: ER-beta-UAS-bla HEK293T, beta-lactamase FRET ratio, 16 h; series mostly up to 92.4 µM; activation: at the top concentration. The method, boiled down: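 ER-beta-UAS-bla HEK293T (GripTite) cells carrying a UAS-driven beta-lactamase reporter, in medium with 2% charcoal-stripped FBS, were exposed to compounds for 16 hr at 37C; LiveBLAzer B/G FRET substrate was then added and fluorescence read after 2 hours at room temperature.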
For the compound `CCCCCCCCCCCCCCCC(=O)OC`, the activation was -1.46% [at 19 µM].
For the compound `N[C@H]1C(O)O[C@H](CO)[C@@H](O)[C@@H]1O` (stereo partly specified), the “activation” value is 0.0154% [at 42.5 µM].
In the case of `C=C(C)C(=O)OCCOC1CC2CC1C1C=CCC21` (stereo unspecified), the “activation” value was 0.664%.
On to `C=COCCCCO`, for which the “activation” value is -3.42%.
With `COC(=O)c1ccc(C(=O)O)cc1`, the “activation” value was -1.12%.
On the same count and under the same terms, as for `COC(=O)c1cc(Cl)c(NC(C)=O)cc1OC`, the figure is 2.52% [at 42.5 µM]; as for `COC(=O)/C=C(\C)CCC=C(C)C`, 9.45%.
`CCO[Si](CC(C)C)(OCC)OCC`: the “activation” value is -1.11%.
In the case of `CC(C)C(C)C`, the “activation” value is -1.2%.
Take `CC1(C)S[C@@H]2[C@H](NC(=O)Cc3ccccc3)C(=O)N2[C@H]1C(=O)O` (tested in a mixture with another compound): the “activation” value was -0.594% [at 42.5 µM].
On to `CCOC(=O)CN1CCCC1=O`, for which the “activation” value was -1.58% [at 42.5 µM].
`CC[N+](C)(CC)CC`: the “activation” value was -0.762%.
As to `BrCCOc1ccccc1`, the “activation” value was 1.52%.
Regarding `CCCCC(CC)COC(=O)CC#N` (stereo unspecified), the “activation” value was 0.059%.
On the same count and under the same terms, as for `Cc1ccc2cccnc2c1`, the figure is -0.784%; as for `CCCCCCCCCCCCCCCCN(C)C`, -2.39% [at 8.39 µM].
On the same count and under the same terms, the result for `O=S(=O)(O)c1cc(I)c(O)c2ncccc12` reads 6.58% [at 42.5 µM]; that for `CCC(C)c1nccnc1OC` (stereo unspecified), 1.09%.
With `CCCCC(O)/C=C(C)/C=C/C=C/C(=O)N1CCCC1=O` (stereo unspecified), the “activation” value was 1.66% [at 42.5 µM].
Still for that read-out and setting: the result for `Clc1cc(Cl)c(Cl)c(Cl)c1Cl` reads -1.36%.
Turning to `CC(C)OCCO`, the “activation” value was 5.78%.
Consider `COc1ccc(Cl)cc1C`, for which the “activation” value is -0.0619%.
On to `O=Cc1ccccc1S(=O)(=O)O`, for which the “activation” value was -1.23%.
Consider `O=c1[nH]c(=O)c2cn[nH]c2[nH]1`, for which the “activation” value is 0.432%.
For `CC(C)(C)c1ccc(C(=O)CCCCl)cc1`, the “activation” value is 0.694% [at 42.5 µM].
In the case of `O=C(O)Cc1c(Cl)ccc(Cl)c1Cl`, the “activation” value is 0.718%.
Same read-out and setting: as for `CC(C)(C)NCC(O)COc1cccc2c1CCC(=O)N2` (stereo unspecified), the figure is 6.61% [at 42.5 µM]; as for `CCC(C)(C)C`, 2.45%; as for `C=CCON/C(CCC)=C1\C(=O)CC(C)(C)C(C(=O)OC)=C1O`, -0.144%.
With `C/C=C/C(=O)CCCC`, the “activation” value is 7.47%.
On to `CN1CCN(C(=O)C2CCCCC2)CC1`, for which the “activation” value was 3.81% [at 42.5 µM].
For `CCCOc1ccc(C(=O)OCCN(CC)CC)cc1N`, the “activation” value was 5.36% [at 42.5 µM].
As to `Cc1nnc(C(=O)NC(C)(C)c2nc(C(=O)NCc3ccc(F)cc3)c(O)c(=O)n2C)o1`, the “activation” value is -2.03% [at 42.5 µM].
As for `COc1cc2nc(N3CCN(C(=O)C4CCCO4)CC3)nc(N)c2cc1OC` (stereo unspecified), the “activation” value is 5.06% [at 42.5 µM].
Consider `CC(=O)SCC(CC(=O)c1ccc(C)cc1)C(=O)O` (stereo unspecified), for which the “activation” value was 6.06% [at 42.5 µM].
For the compound `CCc1ncc(C)[nH]1`, the “activation” value is 6.62%.
In the case of `CCN(CC)CC(=O)Oc1ccc(NC(C)=O)cc1`, the “activation” value was 3.69% [at 42.5 µM].
Take `CCN1CCN(C(=O)N[C@@H](C(=O)N[C@@H]2C(=O)N3[C@@H]2SC(C)(C)[C@H]3C(=O)O)c2ccccc2)C(=O)C1=O`: the “activation” value was 2.71% [at 42.5 µM].

The next assay has the same target. Nature of the assay: qHTS assay to identify small molecule antagonists of the estrogen receptor beta (ER-beta) signaling pathway (AID 1259378; active = well fitted inhibition curve with a large enough effect in the signal ratio in the repeat runs, not every such curve was filed as active; the % refers to the signal ratio). To be noted: ER-beta-UAS-bla HEK293T, beta-lactamase FRET ratio, 16 h; series mostly up to 92.4 µM; activity, negative = inhibition: at the top concentration. Put shortly:
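ER-beta-UAS-bla HEK293T cells in 2% charcoal-stripped FBS medium treated with compound plus 1nM final 17-beta-estradiol for 16 hr at 37C. Beta-lactamase reporter read by FRET substrate fluorescence after 2 hours at room temperature.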
As to `CCCCCCCCCCCCCCCC(=O)OC`, the activity, negative = inhibition was 3.6% [at 19 µM].
`N[C@H]1C(O)O[C@H](CO)[C@@H](O)[C@@H]1O` (stereo partly specified): the “activity, negative = inhibition” value is 4.84% [at 42.5 µM].
In the case of `C=C(C)C(=O)OCCOC1CC2CC1C1C=CCC21` (stereo unspecified), the “activity, negative = inhibition” value is 22.8%.
`C=COCCCCO`: the “activity, negative = inhibition” value is -0.735%.
With `COC(=O)c1ccc(C(=O)O)cc1`, the “activity, negative = inhibition” value was 0.28%.
On to `COC(=O)c1cc(Cl)c(NC(C)=O)cc1OC`, for which the “activity, negative = inhibition” value is 2.92% [at 42.5 µM].
In the case of `COC(=O)/C=C(\C)CCC=C(C)C`, the “activity, negative = inhibition” value is 4.23%.
The same measure, in the same setting: the result for `CCO[Si](CC(C)C)(OCC)OCC` reads -8.47%.
As to `CC(C)C(C)C`, the “activity, negative = inhibition” value was 18%.
With `CC1(C)S[C@@H]2[C@H](NC(=O)Cc3ccccc3)C(=O)N2[C@H]1C(=O)O` (tested in a mixture with another compound), the “activity, negative = inhibition” value was 8.46% [at 42.5 µM].
Regarding `CCOC(=O)CN1CCCC1=O`, the “activity, negative = inhibition” value was 11.6% [at 42.5 µM].
On to `CC[N+](C)(CC)CC`, for which the “activity, negative = inhibition” value is 4.99%.
In the case of `BrCCOc1ccccc1`, the “activity, negative = inhibition” value was 5.76%.
Same read-out and setting: as for `CCCCC(CC)COC(=O)CC#N` (stereo unspecified), the figure is -3.53%; as for `Cc1ccc2cccnc2c1`, 2.78%; as for `CCCCCCCCCCCCCCCCN(C)C`, 3.25% [at 8.39 µM].
Still for that read-out and setting: as for `O=S(=O)(O)c1cc(I)c(O)c2ncccc12`, the figure is -5.38% [at 42.5 µM].
On the same count and under the same terms, as for `CCC(C)c1nccnc1OC` (stereo unspecified), the figure is 19.2%.
Turning to `CCCCC(O)/C=C(C)/C=C/C=C/C(=O)N1CCCC1=O` (stereo unspecified), the “activity, negative = inhibition” value was 9.86% [at 42.5 µM].
With `Clc1cc(Cl)c(Cl)c(Cl)c1Cl`, the “activity, negative = inhibition” value is -0.216%.
For `CC(C)OCCO`, the “activity, negative = inhibition” value is 2.03%.
Turning to `COc1ccc(Cl)cc1C`, the “activity, negative = inhibition” value is -0.746%.
Consider `O=Cc1ccccc1S(=O)(=O)O`, for which the “activity, negative = inhibition” value is -1.59%.
Take `O=c1[nH]c(=O)c2cn[nH]c2[nH]1`: the “activity, negative = inhibition” value is -0.0639%.
As to `CC(C)(C)c1ccc(C(=O)CCCCl)cc1`, the “activity, negative = inhibition” value was -16.4% [at 42.5 µM].
On to `O=C(O)Cc1c(Cl)ccc(Cl)c1Cl`, for which the “activity, negative = inhibition” value was 2.57%.
As to `CC(C)(C)NCC(O)COc1cccc2c1CCC(=O)N2` (stereo unspecified), the “activity, negative = inhibition” value was 10.1% [at 42.5 µM].
The same measure, in the same setting: as for `CCC(C)(C)C`, the figure is 1.26%.
Consider `C=CCON/C(CCC)=C1\C(=O)CC(C)(C)C(C(=O)OC)=C1O`, for which the “activity, negative = inhibition” value is 3.56%.
With `C/C=C/C(=O)CCCC`, the “activity, negative = inhibition” value is 9.03%.
Still for that read-out and setting: the result for `CN1CCN(C(=O)C2CCCCC2)CC1` reads 0.378% [at 42.5 µM].
Same read-out and setting: as for `CCCOc1ccc(C(=O)OCCN(CC)CC)cc1N`, the figure is 18.2% [at 42.5 µM].
Consider `Cc1nnc(C(=O)NC(C)(C)c2nc(C(=O)NCc3ccc(F)cc3)c(O)c(=O)n2C)o1`, for which the “activity, negative = inhibition” value was 7.26% [at 42.5 µM].
As for `COc1cc2nc(N3CCN(C(=O)C4CCCO4)CC3)nc(N)c2cc1OC` (stereo unspecified), the “activity, negative = inhibition” value was 14% [at 42.5 µM].
As to `CC(=O)SCC(CC(=O)c1ccc(C)cc1)C(=O)O` (stereo unspecified), the “activity, negative = inhibition” value was -2.18% [at 42.5 µM].
The same measure, in the same setting: as for `CCc1ncc(C)[nH]1`, the figure is 12.5%; as for `CCN(CC)CC(=O)Oc1ccc(NC(C)=O)cc1`, 4.36% [at 42.5 µM].
The same measure, in the same setting: as for `CCN1CCN(C(=O)N[C@@H](C(=O)N[C@@H]2C(=O)N3[C@@H]2SC(C)(C)[C@H]3C(=O)O)c2ccccc2)C(=O)C1=O`, the figure is 18.4% [at 42.5 µM].
